Screening results from PubChem.
POLK inh: DNA polymerase kappa (human) inhibition. Q9UBT6. Potency, µM (highest dose often 107 µM), hits mostly inhibitors. AID 588579. 400,000 compounds, 0.53% hits. purified Pol kappa, fluorescent DNA synthesis assay, 10 min
Target sequence (Q9UBT6 whole entry, looked up): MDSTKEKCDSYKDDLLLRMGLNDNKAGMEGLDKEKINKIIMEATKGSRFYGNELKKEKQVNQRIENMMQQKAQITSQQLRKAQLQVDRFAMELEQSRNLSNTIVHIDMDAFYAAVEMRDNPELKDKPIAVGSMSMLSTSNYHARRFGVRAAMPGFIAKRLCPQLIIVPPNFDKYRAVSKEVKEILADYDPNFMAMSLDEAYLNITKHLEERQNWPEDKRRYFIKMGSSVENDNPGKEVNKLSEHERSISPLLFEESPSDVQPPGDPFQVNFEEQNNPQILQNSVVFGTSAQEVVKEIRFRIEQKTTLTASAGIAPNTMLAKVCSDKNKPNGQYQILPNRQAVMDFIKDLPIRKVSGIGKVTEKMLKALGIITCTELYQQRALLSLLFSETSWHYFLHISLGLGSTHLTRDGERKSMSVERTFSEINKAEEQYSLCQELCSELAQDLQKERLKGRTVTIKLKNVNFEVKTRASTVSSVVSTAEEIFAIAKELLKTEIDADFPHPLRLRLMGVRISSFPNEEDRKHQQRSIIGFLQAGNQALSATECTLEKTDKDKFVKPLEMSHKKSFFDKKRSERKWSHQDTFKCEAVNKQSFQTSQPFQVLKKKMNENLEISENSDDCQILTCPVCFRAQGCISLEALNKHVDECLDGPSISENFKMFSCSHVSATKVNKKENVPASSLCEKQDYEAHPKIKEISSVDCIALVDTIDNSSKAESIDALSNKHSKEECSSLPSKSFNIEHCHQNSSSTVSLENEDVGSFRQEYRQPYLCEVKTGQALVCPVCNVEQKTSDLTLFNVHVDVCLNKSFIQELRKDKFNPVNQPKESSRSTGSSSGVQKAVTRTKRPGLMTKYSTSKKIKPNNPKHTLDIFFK
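Readout: fluorescence, taken kinetically at 0 and 10 min. Conditions: 10 nM Pol kappa, 15 min RT compound preincubation, 50 nM substrate final. Controls: enzyme-free buffer wells.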
Pol beta inh: inhibitors of human DNA polymerase beta | AID 485314 | 340,000 compounds, 1.3% hits | Pol beta primer extension/strand displacement, fluorescence kinetic | Potency, µM (series often up to 114 µM), hits mostly inhibitors | P06746
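Pol beta (10 nM) was preincubated with compound for 15 min at room temperature. The reaction was then started with 50 nM substrate and read immediately and after a further 10 min at room temperature.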
POLH inh: blocks human DNA polymerase eta activity; Q9Y253; recombinant Pol eta, fluorescent DNA replication assay; Potency, µM (doses to about 114 µM), usual class: inhibitors; 390,000 compounds, 1.2% hits; AID 588591
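Pol eta at 10 nM preincubated with compounds 15 min at room temperature; reaction started with fluorescent substrate (50 nM final) and read kinetically at 0 and 10 min.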
PI5P4Ka inh: blocks human PI5P4K alpha kinase activity; P48426; PI5P4Kalpha enzyme, ADP-Glo luminescence, 60 min; active compounds read low; max response, %; 330,000 compounds, 1.2% hits; active = max response of -50% or lower; inconclusive = between -30% and -50%; inactive = -30% or higher; also: value at the top dose of about 77 µM
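Human PI5P4Kalpha with substrate in 0.038 M HEPES pH 7.4, 0.28 mM EGTA, 0.1% CHAPS, 5% DMSO; reaction started with 5 microM ATP (final), 60 min at room temperature. ADP formed read by ADP-Glo luminescence.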
WRN helicase inh: blocks human WRN helicase; Q14191; WRN helicase unwinding, fluorescent forked duplex, kinetic; Potency, µM (top dose mostly 114 µM), most hits filed as inhibitors; 360,000 compounds, 0.46% hits; AID 651768; also: nearly all actives have a fitted effect of over 55% in size
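Fluorescence dequenching readout, ex 525 nm/em 598 nm, kinetic mode: forked duplex DNA (100 nM final) with adjacent fluorophore and quencher unwound by WRN (20 nM final) with 2 mM ATP. Compound preincubation 15 min, room temperature.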
POLI inh: blocks human DNA polymerase iota activity | Potency, µM (series often up to 115 µM), most hits filed as inhibitors | Pol iota fluorescent replication assay, 10 min | 390,000 compounds, 1% hits
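Fluorescent replication assay read twice, at 0 min and 10 min after adding 50 nM (final) substrate. Enzyme (10 nM) and compounds were first incubated 15 min at room temperature; enzyme-free buffer wells were negative controls.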
A number is an active result; 0 = inactive; ? = inconclusive; - = not tested or not shown; [ ] = remark or other dose. Shown are actives, neighbours in structure and some others; about 2.8% of the full set was active somewhere. Unless noted, calls follow the shape of the dose curve; as a rule, active = well fitted curve in the direction sought with a large enough effect; inconclusive = small, poorly fitted or top-dose-only effect, or another doubt; inactive = no such curve, though single readings can be large; an effect the other way counts as inactive or inconclusive.

SMILES | POLK inh | Pol beta inh | POLH inh | PI5P4Ka inh | WRN helicase inh | POLI inh
C(=C\c1nc2ccccc2nc1/C=C/c1ccc2c(c1)OCO2)/c1ccc2c(c1)OCO2 | 0 | - | - | - | - | 0
O=C(O)C[C@@H]1C(=O)O[C@@H]2C(COC(=O)c3cc(O)c(O)c(O)c3)O[C@@H](OC(=O)c3cc(O)c(O)c(O)c3)[C@@H](OC(=O)c3cc(O)c(O)c4c3[C@H]1[C@H](O)C(=O)O4)[C@H]2OC(=O)c1cc(O)c(O)c(O)c1 (stereo partly specified) | - | 0.178µM | - | - | - | -
N#Cc1ccc(CSc2nnc(NC(=O)c3ccc4ncsc4c3)s2)cc1 | 0 | 0 | 32µM | 0 | ? | ?
COc1ccc(CN2C(=O)N(c3cccc(C)c3)C(=O)C2CC(=O)Nc2ccc(F)cc2)cc1OC (stereo unspecified) | 0 | 0 | 0 | - | - | 0
COc1cc(N(C)C)ccc1C=c1c2ccccc2n2c1cc(-c1ccccc1)[n+]2C | ? | - | 22µM | ? | 20µM | ?
O=c1cc(-c2ccccc2)oc2cc(O)c(O)cc12 | 3.16µM | - | - | - | - | -
COc1ccc2[nH]c(-c3ccc(F)cc3F)cc(=O)c2c1 | 0 | - | - | - | - | -
O=C1C=C(c2ccccc2)CC(c2cccs2)C1n1cnc([N+](=O)[O-])c1 (stereo unspecified) | 0 | 50.1µM | ? | ? | 0 | 0
Cc1cc(/C=C/c2ccnc3ccccc23)ccc1N(C)C | 0 | - | - | - | - | 0
CCC(=O)c1ccc(OCC(=O)N2CCCC2)c(OC)c1 | 0 | 22µM | 0 | 0 | 0 | 0
Cc1cc2oc(=O)cc(CN3CCCCC3C)c2cc1C(C)C (stereo unspecified) | 0 | 0 | 0 | 0 | 0 | 0
COc1ccc(/C=C2/C(=O)ON=C2c2ccccc2)cc1OC | 0 | 0 | 0 | -59 | ? | ?
Cn1c(SCC(=O)Nc2sc3c(c2C#N)CCC3)nnc1C1COc2ccccc2O1 (stereo unspecified) | 0 | 1.8µM | ? | - | 0 | ?
COc1cc(/C=C/c2nc3ccccc3s2)cc(OC)c1O | 0 | 22.4µM | ? | 0 | 0 | 0
CC(/C=N/NC(=O)c1ccncc1)=C\c1ccccc1 | 0 | 0 | 0 | - | 0 | 0
COc1cc(/C=C(/C(=O)O)c2ccc(-c3ccccc3)cc2)cc(OC)c1OC | 0 | 50µM | ? | 0 | 0 | 0
O=c1c(O)c(-c2ccc(O)cc2O)oc2cc(O)cc(O)c12 | 4.23µM | 4.47µM | 7.94µM | - | - | 3.98µM
Cn1sc2ccccc2c1=O | - | - | 0 | ? | 0 | -
Cc1c2ccccc2nc2c(F)c(NC(C)C)c(F)c(F)c12 | ? | 0 | 0 | 0 | 0 | 18µM
CN(C)S(=O)(=O)c1cccc(-n2sc3ccccc3c2=O)c1 | 0 | 0 | 0 | -91 | 0 | ?
Cc1ccccc1CNC(=O)Cn1c(=O)c2cccn2c2cccnc21 | 0 | ? | 0 | - | - | ?
COc1ccc(S(=O)(=O)Nc2ccccc2)cc1 | 0 | - | 0 | 0 | 0 | 0
O=C(O)CNS(=O)(=O)c1c(Cl)cccc1Cl | 0 | 0 | 0 | 0 | 0 | 0
COC(=O)c1ccc(NC(=O)COC(=O)COc2cccc3c2OC(C)(C)C3)cc1 | 0 | - | 0 | 0 | 0 | 0
O=c1cc(CSc2nnnn2-c2ccccc2)nc2scc(-c3ccccc3)n12 | ? | 25µM | 0 | ? | 0 | ?
SMILES | POLK inh | Pol beta inh | POLH inh | PI5P4Ka inh | WRN helicase inh | POLI inh
O=C(O)CCCC(=O)Nc1cc([N+](=O)[O-])ccc1O | 0 | 0 | 0 | 0 | 0 | 0
COc1cc2nc(CCNCc3ccccc3)nc(NC3CCN(C)CC3)c2cc1OC | 0 | - | - | - | - | 0
CCOc1ccccc1CNC(=O)c1cc(-c2ccc(OC)cc2)nc2ccc(C(C)C)cc12 | 0 | 0 | 0 | - | - | 0
CC(C)Nc1ccc(Nc2ccnc3cc4ccccc4cc23)cc1 | ? | 14µM | 0 | 0 | 35µM | ?
Cn1cc(NC(=O)c2cc(NC(=O)c3cc(NC=O)cn3C)cn2C)cc1C(=O)NCCC(=N)N | 0.79µM | 14µM | - | - | - | -
O=C(O)Cn1cc(/C=c2/sc3nc4ccccc4n3c2=O)c2ccccc21 | ? | 0 | 79µM | ? | ? | 0
CCOC(=O)c1c(C)oc2nc(C)nc(NCCCN3CCN(c4cccc(C)c4)C(C)C3)c12 (stereo unspecified) | ? | 0 | 0 | - | - | 89µM
CN(C)c1ccc2c(O)cc(=O)n(C)c2c1 | 0 | 0 | 0 | - | 0 | 0
O=C1CCNc2ccc(-c3ccccc3)cc21 | 0 | 0 | 0 | 0 | 0 | 0
Cc1ccc(C(=O)Nc2nnc(CC(=O)N/N=C/c3ccncc3)s2)cc1 | 0 | 0 | ? | ? | 0[11.6 µM] | 0
Cc1c(C(=O)OCC(=O)NCc2ccco2)cccc1[N+](=O)[O-] | 0 | - | 25µM | ? | 0 | 56µM
C/C(=N\NC(=O)c1cc(C)nc2ccccc12)c1ccco1 | 0 | ? | 0 | 0 | 0 | 0
CCOc1ccc(N=CC2=C(O)CC(c3ccco3)CC2=O)cc1 (stereo unspecified) | 0 | 0 | 0 | 0 | 0 | 0
Cc1ccc(C(=O)n2nc(C)c(S(=O)(=O)N3CCOCC3)c2C)cc1C | 0 | 0 | 0 | - | - | 0
CCN(c1ccc(OC)cc1)S(=O)(=O)c1ccc2[nH]c3c(c2c1)CCCCC3 | 0 | 0 | 0 | - | - | 79.4µM
N#CC(C#N)=C1C=CC=CN1/C(=C\c1ccccc1Cl)C(=O)c1ccccc1 | 0 | 0 | 0 | 0 | 50.1µM | 0
CCOC(=O)c1nn(-c2ccc(OCC)cc2)c(C)c1C(C)=O | 0 | 0 | 89µM | 0 | 0[11.6 µM] | 0
O=C(COc1ncnc2sccc12)N1CCN(C(=O)c2ccco2)CC1 | ? | 40µM | ? | ? | ? | 20µM
S=c1[nH]nc(Nc2ccccc2Cl)s1 | 0 | 0 | 0 | -78 | 0 | 0
CN(C(=O)CSc1nc2ccc(NC(=O)c3ccco3)cc2s1)c1ccccc1 | 0 | 0 | 0 | - | - | 0
